# Experimental data taken from PubChem BioAssay (NCI).
# This is part of a sample that, as a whole, favours compounds with a hit. Of some 83,000 tested, about 20% had one in any assay.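 Activity criterion: percent growth below 10, measured after cells in 96-well plates were exposed to a single compound concentration for 48 hours.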 The source made the active and inactive calls.
# Test system: SK-MEL-2 melanoma
# Test: NCI-60 one-dose screen, 48 h (100 = growth as untreated, 0 = no growth, -100 = all killed)
# Conditions: 10 µM unless noted
row,SMILES,growth
1,CN1CCN(Cc2ccc(NC(=O)c3[nH]ncc3Nc3cc(OC4CCCC4)ncn3)cc2)CC1,49.4% (inactive)
2,Cn1c(/C=C(\C#N)c2ccccc2)nc2c(N3CCOCC3)nc(Cl)nc21,-34.4% (active)
3,CCN1C(=O)N(CC)C2Nn3c(s/c(=C\c4ccccc4F)c3=O)=NC21 (stereo not given),52.8% (inactive)
4,Cc1ccccc1CNC(=O)C1CN(c2ccc(Cl)cc2)N(c2ccc(Cl)cc2)C1=O (stereo not given),91.8% (inactive)
5,CCCCC1CCc2cccc3c(SCC(=O)N(C)c4ccc(Cl)cc4)cc[n+]1c23 (stereo not given),111% (inactive)
6,Clc1ccc(Oc2ccc(Nc3ncnc4onc(-c5ccccc5)c34)cc2)c(Cl)c1,104% (inactive)
7,O=C(O)c1cn(C2CC2)c2cc(N3CCN(C(=O)C[n+]4ccccc4)CC3)c(F)cc2c1=O,96.5% (inactive)
8,O=C(CSc1nc2ccccc2c(=O)n1-c1ccccc1)Nc1ccc(C(=O)/C=C/c2ccc(Cl)cc2)cc1,99.9% (inactive)
9,Cc1nc(Nc2cn[nH]c2C(=O)Nc2ccc(CN3CCN(C)CC3)cc2)c2ccsc2n1,111% (inactive)
10,CN1C(=O)N(C)C2Nn3c(s/c(=C4\C(=O)N(CCc5ccccc5)c5ccccc54)c3=O)=NC21 (stereo not given),69.3% (inactive)
11,O=C(/C=C/c1ccc(C(F)(F)F)cc1)c1ccc(Nc2nc(NCCO)nc(N3CCOCC3)n2)cc1,109% (inactive)
12,COc1cc(/C=C/C(=O)c2ccc(Nc3nc(NCCO)nc(N4CCOCC4)n3)cc2)cc(OC)c1OC,50.6% (inactive)
13,COc1cc(/C=C2\CN(S(=O)(=O)c3ccccc3)C/C(=C\c3cc(CN4CCCC4)c(O)c(OC)c3)C2=O)cc(CN2CCCC2)c1O,-0.727% (active)
14,O=c1c2cc(F)ccc2sc2c(Nc3ccncc3)nc3ccccc3c12,99.5% (inactive)
15,O=c1c2cc(F)ccc2sc2c(NCCN3CCCC3)nc3ccccc3c12,91% (inactive)
16,CNC(=O)c1cc(Oc2ccc(CC(=O)Nc3cc(C(C)(C)C)cn3C)cc2)ccn1,67.1% (inactive)
17,COc1cc2nc(NC3CCCC3)nc(NC3CCN(C(C)C)CC3)c2cc1OC,101% (inactive)
18,O=C(NCc1ccco1)C1CN(c2ccc(Cl)cc2)N(c2ccc(Cl)cc2)C1=O (stereo not given),49.2% (inactive)
19,COc1cccc2cc(N(C)c3nc(C)nc4ccsc34)ccc12,13.1% (inactive)
20,CN1C(=O)N(C)C2(c3ccccc3)OC(=S)NC12c1ccccc1 (stereo not given),102% (inactive)
21,Nc1nc(-c2cnccn2)nn1-c1nc2ccccc2s1,99.5% (inactive)
22,COc1ccc(N)c(-c2cc3c(c4c2[nH]c2ccc(OC)cc24)CCCC3)c1,95.4% (inactive)
23,COc1cccc(/C(C#N)=C/c2nc3c(N4CCOCC4)nc(Cl)nc3n2C)c1,-29.7% (active)
24,O=c1c(-c2nc3ccccc3[nH]2)cc2ccccc2n1Cc1cn(Cc2ccc(N3CCOCC3)cc2)nn1,86.9% (inactive)
25,Cn1c2c(c(=O)[nH]c1=O)NC1=C(C(=O)c3ccccc31)C1(C=C(O)c3ccccc31)N2 (stereo not given),107% (inactive)
26,COC(=O)/C(CCC=C(C)C)=C1\[C@@H](OC(C)=O)C[C@@]2(C)[C@H]1C[C@@H](O)[C@H]1[C@@]3(C)CC[C@H](NCCCNCCCCNCCCN)[C@@H](C)[C@@H]3CC[C@@]12C,98.1% (inactive)

# Test system: EKVX NSCLC
# Test: as above
# Conditions: 10 µM unless noted
row,SMILES,growth
1,Cc1ccc2sc3c(NCCCNCCO)nc4ccccc4c3c(=O)c2c1,57.3% (inactive)
2,NCCOc1ncccc1/C=C1\c2ccccc2-c2ccc(F)cc21,51.9% (inactive)
3,CNCCNc1nc2ccccc2c2c(=O)c3cc(OC)ccc3sc12,59.2% (inactive)
4,CC(C)c1ccc(S(=O)(=O)NC(=O)NC2CCCC2)cc1,98.1% (inactive)
5,COc1cc(/C=C2\CN(C)C/C(=C\c3cc(CN4CCCC4)c(O)c(OC)c3)C2=O)cc(CN2CCCC2)c1O,83.9% (inactive)
6,Nc1ccccc1-c1ccc(-c2ccc(Cl)cc2)c2c1[nH]c1ccccc12,70.6% (inactive)
7,O=C(Cn1cc(COc2ncnc3c2cnn3-c2ccccc2)nn1)Nc1ccccn1,86.2% (inactive)
8,NCCOc1ccccc1/C=C1\c2ccccc2-c2ccc([N+](=O)[O-])cc21,54.9% (inactive)
9,COc1cc(/C(C#N)=C/c2nc3c(N4CCOCC4)nc(Cl)nc3n2C)cc(OC)c1OC,35.2% (inactive)
10,Cc1ccc2cccc(Oc3ccc(Nc4ncnc5onc(-c6ccccc6)c45)cc3)c2n1,85.5% (inactive)
11,COC(=O)/C(CCC=C(C)C)=C1\[C@@H](OC(C)=O)C[C@@]2(C)[C@H]1C[C@@H](O)[C@H]1[C@@]3(C)CC[C@H](NCc4ccccc4)[C@@H](C)[C@@H]3CC[C@@]12C,63% (inactive)
12,COc1cc(/C=C/C(=O)c2ccc(Cl)cc2)cc(CN2CCCCC2)c1O,89.5% (inactive)
13,O=C(/C=C/c1ccc(Cl)cc1)c1ccc(Nc2nc(NCCO)nc(Nc3ccc(Cl)cc3)n2)cc1,59.1% (inactive)
14,CN1CCN(Cc2ccc(NC(=O)c3[nH]ncc3Nc3cc(OC4CCCC4)ncn3)cc2)CC1,60.1% (inactive)
15,Cn1c(/C=C(\C#N)c2ccccc2)nc2c(N3CCOCC3)nc(Cl)nc21,-72.4% (active)
16,CCN1C(=O)N(CC)C2Nn3c(s/c(=C\c4ccccc4F)c3=O)=NC21 (stereo not given),38.4% (inactive)
17,Cc1ccccc1CNC(=O)C1CN(c2ccc(Cl)cc2)N(c2ccc(Cl)cc2)C1=O (stereo not given),91.8% (inactive)
18,CCCCC1CCc2cccc3c(SCC(=O)N(C)c4ccc(Cl)cc4)cc[n+]1c23 (stereo not given),125% (inactive)
19,Clc1ccc(Oc2ccc(Nc3ncnc4onc(-c5ccccc5)c34)cc2)c(Cl)c1,103% (inactive)
20,O=C(O)c1cn(C2CC2)c2cc(N3CCN(C(=O)C[n+]4ccccc4)CC3)c(F)cc2c1=O,94.4% (inactive)

row,SMILES,growth
1,O=C(CSc1nc2ccccc2c(=O)n1-c1ccccc1)Nc1ccc(C(=O)/C=C/c2ccc(Cl)cc2)cc1,103% (inactive)
2,Cc1nc(Nc2cn[nH]c2C(=O)Nc2ccc(CN3CCN(C)CC3)cc2)c2ccsc2n1,106% (inactive)
3,CN1C(=O)N(C)C2Nn3c(s/c(=C4\C(=O)N(CCc5ccccc5)c5ccccc54)c3=O)=NC21 (stereo not given),58% (inactive)
4,O=C(/C=C/c1ccc(C(F)(F)F)cc1)c1ccc(Nc2nc(NCCO)nc(N3CCOCC3)n2)cc1,65.4% (inactive)
5,COc1cc(/C=C/C(=O)c2ccc(Nc3nc(NCCO)nc(N4CCOCC4)n3)cc2)cc(OC)c1OC,21.7% (inactive)
6,COc1cc(/C=C2\CN(S(=O)(=O)c3ccccc3)C/C(=C\c3cc(CN4CCCC4)c(O)c(OC)c3)C2=O)cc(CN2CCCC2)c1O,24.7% (inactive)
7,O=c1c2cc(F)ccc2sc2c(Nc3ccncc3)nc3ccccc3c12,35.8% (inactive)
8,O=c1c2cc(F)ccc2sc2c(NCCN3CCCC3)nc3ccccc3c12,66.2% (inactive)
9,CNC(=O)c1cc(Oc2ccc(CC(=O)Nc3cc(C(C)(C)C)cn3C)cc2)ccn1,75.6% (inactive)
10,COc1cc2nc(NC3CCCC3)nc(NC3CCN(C(C)C)CC3)c2cc1OC,81.6% (inactive)
11,O=C(NCc1ccco1)C1CN(c2ccc(Cl)cc2)N(c2ccc(Cl)cc2)C1=O (stereo not given),65.5% (inactive)
12,COc1cccc2cc(N(C)c3nc(C)nc4ccsc34)ccc12,60.2% (inactive)
13,CN1C(=O)N(C)C2(c3ccccc3)OC(=S)NC12c1ccccc1 (stereo not given),90.8% (inactive)
14,Nc1nc(-c2cnccn2)nn1-c1nc2ccccc2s1,94.6% (inactive)
15,COc1ccc(N)c(-c2cc3c(c4c2[nH]c2ccc(OC)cc24)CCCC3)c1,72.5% (inactive)
16,COc1cccc(/C(C#N)=C/c2nc3c(N4CCOCC4)nc(Cl)nc3n2C)c1,-77.3% (active)
17,O=c1c(-c2nc3ccccc3[nH]2)cc2ccccc2n1Cc1cn(Cc2ccc(N3CCOCC3)cc2)nn1,89.7% (inactive)
18,Cn1c2c(c(=O)[nH]c1=O)NC1=C(C(=O)c3ccccc31)C1(C=C(O)c3ccccc31)N2 (stereo not given),95.7% (inactive)
19,COC(=O)/C(CCC=C(C)C)=C1\[C@@H](OC(C)=O)C[C@@]2(C)[C@H]1C[C@@H](O)[C@H]1[C@@]3(C)CC[C@H](NCCCNCCCCNCCCN)[C@@H](C)[C@@H]3CC[C@@]12C,66.2% (inactive)
